Measurements reported in the supplement of paper PMC10849652.
Of roughly 7,900 targets only a part is listed; those with a hit were picked by preference. About 0.6% of all pairs of compound and target were hits. A number with no mark means an inactive call.

Assays:
Assay in all cases: log2 fold change, soluble protein after heating vs DMSO (PISA); higher = thermal stabilisation; K562 cells, 10 uM, 30 min; active = over 0.2 and 3.5 SD of the protein, either way, in both replicates (recomputed)
[1] = compound: CC1=C(C=C(C=C1)NC(=O)C2=CC(=CC=C2)C(C)(C)C#N)NC3=CC4=C(C=C3)N=CN(C4=O)C
How it was run: (§1)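 Values are thermal stability changes relative to control samples and are taken from duplicates. They are stated as log2 fold changes. Before quantification by TMTpro 16plex LC-MS/MS with equalised channel sums, K562 cells at 2×10^6 cells/mL were treated with 10 μM compound for 30 min, heated in aliquots for 3 min across 48°C-58°C, pooled, extracted in PBS with 0.5% NP-40 at 4°C, and centrifuged at 21,000xg for 90 min to give the soluble supernatant.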

[2] = compound: CC1=C(C=C(C=C1)NC(=O)C2=CC(=CC=C2)N(C)C)NC(=O)C3=CC=C(C=C3)O
How it was run: as §1

[3] = compound: CC1=CC=C(C=C1)SC2=C3C=C(SC3=CN=C2)C(=O)N
How it was run: as §1

[4] = compound: CC1=NC(=CC=C1)C2=C(N=C(N2)C(C)(C)C)C3=CC4=NC=CN=C4C=C3
How it was run: as §1

Nexturastat A = compound: CCCCN(Cc1ccc(C(=O)NO)cc1)C(=O)Nc1ccccc1 [Nexturastat A]
How it was run: as §1

vemurafenib = compound: CCCS(=O)(=O)Nc1ccc(F)c(C(=O)c2c[nH]c3ncc(-c4ccc(Cl)cc4)cc23)c1F [vemurafenib]
How it was run: as §1

[5] = compound: CCCS(=O)(=O)Nc1ccc(F)c(C(=O)c2c[nH]c3ncc(Cl)cc23)c1F
How it was run: as §1

[6] = compound: CCCc1cc(C)[nH]c(=O)c1CNC(=O)c1cc(-c2ccnc(N3CCN(C)CC3)c2)cc2c1cnn2C(C)C
How it was run: as §1

givinostat = compound: CCN(CC)Cc1ccc2cc(COC(=O)Nc3ccc(C(=O)NO)cc3)ccc2c1 [givinostat]
How it was run: as §1

barasertib = compound: CCN(CCCOc1ccc2c(Nc3cc(CC(=O)Nc4cccc(F)c4)[nH]n3)ncnc2c1)CCOP(=O)(O)O [barasertib]
How it was run: as §1

[7] = compound: CC[C@@H]1C(=O)N(C)c2cnc(Nc3ccc(C(=O)NC4CCN(C)CC4)cc3OC)nc2N1C1CCCC1
How it was run: as §1

volasertib = compound: CC[C@@H]1C(=O)N(C)c2cnc(Nc3ccc(C(=O)N[C@H]4CC[C@H](N5CCN(CC6CC6)CC5)CC4)cc3OC)nc2N1C(C)C [volasertib]
How it was run: as §1

[8] = compound: CC[C@H](C)N1C=C(C2=C(C=C(C=C21)C3=CN=C(C=C3)N4CCNCC4)C(=O)NCC5=C(C=C(NC5=O)C)C)C
How it was run: as §1

epoxomicin = compound: CC[C@H](C)[C@@H](C(=O)N[C@@H]([C@@H](C)O)C(=O)N[C@@H](CC(C)C)C(=O)[C@]1(CO1)C)NC(=O)[C@H]([C@@H](C)CC)N(C)C(=O)C [epoxomicin]
How it was run: as §1

[9] = compound: CCn1c(C(=O)N(C2CC2)C2CC2)cc2c3c(ncn3C)c(Nc3cc(C)n(C)n3)nc21
How it was run: as §1

[10] = compound: CCn1cc(-c2ccnc3[nH]c(-c4cccc(CN(C)C)c4)cc23)c(-c2ccc(NC(=O)N(C)C)cc2)n1
How it was run: as §1

[11] = compound: CN(C)CC(=O)Nc1ccc2[nH]c(=O)c3ccccc3c2c1
How it was run: as §1

rosiglitazone = compound: CN(CCOC1=CC=C(C=C1)C[C@H]2C(=O)NC(=O)S2)C3=CC=CC=N3 (racemic) [rosiglitazone]
How it was run: as §1

[12] = compound: CN1C2=C(C3=C1C(=O)N(N=C3)CC4=CC(=CC=C4)N)SC(=C2)S(=O)C
How it was run: as §1

[13] = compound: CN1CCC(CNc2ccc3ncc(-c4cccc(OC(F)(F)F)c4)n3n2)CC1
How it was run: as §1

Sequence of UniProt Q99627 (Q99627 whole entry, looked up): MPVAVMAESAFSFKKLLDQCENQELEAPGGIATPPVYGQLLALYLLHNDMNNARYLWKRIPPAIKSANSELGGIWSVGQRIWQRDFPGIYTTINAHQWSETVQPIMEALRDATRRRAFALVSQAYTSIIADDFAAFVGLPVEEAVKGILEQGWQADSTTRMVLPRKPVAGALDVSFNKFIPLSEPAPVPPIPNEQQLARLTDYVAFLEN
Sequence of UniProt Q96G23 (Q96G23 whole entry, looked up): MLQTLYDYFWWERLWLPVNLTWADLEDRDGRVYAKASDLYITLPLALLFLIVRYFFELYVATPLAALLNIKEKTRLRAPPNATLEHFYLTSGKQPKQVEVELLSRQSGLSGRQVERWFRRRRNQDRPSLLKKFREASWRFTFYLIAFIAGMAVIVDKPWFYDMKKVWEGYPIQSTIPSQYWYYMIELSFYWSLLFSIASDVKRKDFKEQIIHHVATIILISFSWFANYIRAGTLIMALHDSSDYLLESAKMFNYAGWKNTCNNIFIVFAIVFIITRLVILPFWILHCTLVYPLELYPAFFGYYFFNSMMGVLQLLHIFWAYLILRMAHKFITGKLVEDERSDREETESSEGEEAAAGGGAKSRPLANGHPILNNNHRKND
Sequence of UniProt Q96KA5 (Q96KA5 whole entry, looked up): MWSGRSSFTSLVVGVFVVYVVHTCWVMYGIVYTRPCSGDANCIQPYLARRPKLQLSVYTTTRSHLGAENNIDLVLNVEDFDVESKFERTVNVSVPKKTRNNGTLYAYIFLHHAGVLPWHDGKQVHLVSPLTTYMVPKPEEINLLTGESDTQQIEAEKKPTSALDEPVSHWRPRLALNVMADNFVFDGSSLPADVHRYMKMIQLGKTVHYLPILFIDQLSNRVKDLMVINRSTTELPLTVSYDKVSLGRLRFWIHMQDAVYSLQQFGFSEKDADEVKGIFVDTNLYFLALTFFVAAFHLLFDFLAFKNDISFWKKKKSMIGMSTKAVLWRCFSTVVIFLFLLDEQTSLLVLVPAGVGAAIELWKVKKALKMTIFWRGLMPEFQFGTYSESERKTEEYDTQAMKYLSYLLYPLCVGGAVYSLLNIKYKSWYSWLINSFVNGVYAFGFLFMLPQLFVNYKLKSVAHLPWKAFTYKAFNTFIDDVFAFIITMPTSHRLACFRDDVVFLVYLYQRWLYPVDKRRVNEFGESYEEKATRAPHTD

Row | Target | log2 fold change [1] | log2 fold change [2] | log2 fold change [3] | log2 fold change [4] | log2 fold change (Nexturastat A) | log2 fold change (vemurafenib) | log2 fold change [5] | log2 fold change [6] | log2 fold change (givinostat) | log2 fold change (barasertib) | log2 fold change [7] | log2 fold change (volasertib) | log2 fold change [8] | log2 fold change (epoxomicin) | log2 fold change [9] | log2 fold change [10] | log2 fold change [11] | log2 fold change (rosiglitazone) | log2 fold change [12] | log2 fold change [13]
1 | CERS2 (UniProt Q96G23) | -0.02 | 0.015 | 0.036 | 0.019 | -0.083 | -0.018 | 0.101 | -0.013 | -0.038 | -0.002 | -0.148 | -0.133 | 0.011 | 0.03 | -0.004 | -0.001 | 0.001 | 0.088 | 0.007 | -0.46 (active)
2 | COPS8 (UniProt Q99627) | 0.031 | -0.04 | 0 | -0.09 | 0.126 | -0.003 | -0.031 | -0.056 | 0.049 | 0.009 | -0.018 | 0.043 | 0.032 | -0.047 | 0.008 | 0.013 | 0.033 | 0.041 | 0.011 | 0.113
3 | CLPTM1L (UniProt Q96KA5) | -0.014 | 0.01 | 0.03 | 0.022 | -0.032 | 0.045 | 0.016 | -0.015 | 0.009 | 0.021 | -0.067 | -0.185 | 0.005 | 0.013 | 0.009 | -0.051 | 0.023 | 0.054 | -0.023 | -0.188
4 | C19orf53 (UniProt Q9UNZ5) | 0.056 | 0.016 | -0.065 | -0.196 | 0.184 | -0.189 | -0.044 | 0.146 | 0.021 | -0.096 | 0.205 | 0.412 | 0.045 | -0.264 | 0.104 | 0.239 | -0.189 | -0.182 | 0.34 | 0.2
